From PubChem BioAssay
The list is not random: actives were taken first. Their share in the collection is about 21%.
Shiga toxin inh: blocks Shiga toxin action in Vero cells; Vero cells, Shiga toxin protein synthesis inhibition reporter; inhibition, % at 38.7 µM; 290,000 compounds, 9.2% hits; AID 2315; in the data active = inhibition mostly above about 28%, no sharp cut-off; inactive = mostly below about 43%
Pf growth 96h: P. falciparum growth inhibition at 96 hours; P. falciparum luciferase reporter growth, 96 h; Potency, µM (highest dose often 28.7 µM), most hits filed as inhibitors; 320,000 compounds, 6.9% hits; AID 504834
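Two parasite generations (96 h, 37 C, 5% CO2) of compound exposure in infected erythrocytes (0.05% parasitemia, 2% hematocrit). Luciferase-reporter P. falciparum; decreased luminescence indicates inhibited growth, aimed at apicoplast-acting delayed death.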
Pf growth 48h: P. falciparum growth inhibition at 48 hours (one generation). P. falciparum luciferase growth in erythrocytes, 48 h. Potency, µM (series often up to 28.7 µM), hits mostly inhibitors. 310,000 compounds, 5.9% hits. AID 504832
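A one-generation exposure of luciferase-tagged malaria parasites in RPMI 1640/Albumax erythrocyte culture, 37 C and 5% CO2. Inhibition is inferred from decreased luminescence after adding detection reagent.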
Cycloheximide cs: counter-screen for Shiga toxin inhibitors: cycloheximide protein synthesis inhibition | cell reporter, cycloheximide protein synthesis inhibition counterscreen | max response, % | 300,000 compounds, 12% hits; in the data active = max response mostly above about 13%, no sharp cut-off; inactive = mostly below about 14%; also: read at 38.3 µM for the half of the compounds with a filed dose
AMA1-RON2 inh: disrupts binding of P. falciparum AMA1 to RON2. AlphaScreen AMA1-biotinylated RON2 peptide binding. Potency, µM (doses to about 58.2 µM), hits mostly inhibitors. 360,000 compounds, 0.2% hits; also: nearly all actives have a fitted effect of over 45% in size
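AMA1 (3D7) with his tag at 25 nM final met compounds first, then biotinylated RON2 peptide at 25 nM; detection used donor plus acceptor beads, 10 µg/mL apiece, read by AlphaScreen after 30 min at room temperature.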
HCV inhibitor: inhibitors of hepatitis C virus infection | Huh7.5.1 HCVcc-Cre infection, luciferase reporter, 44 h | Potency, µM (top dose mostly 41.8 µM), usual class: inhibitors | 340,000 compounds, 3.4% hits | AID 651820
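Cells seeded at 1,000/well and cultured 4 h, then compounds added followed by HCVcc-Cre virus (~0.5 moi). After 44 h further culture, luciferase substrate was added, plates held 15 min at room temperature, and luminescence read for 15 sec.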
Each line names hits and unclear results; the compound was inactive in the other large screens. Unless noted, calls follow the shape of the dose curve; as a rule, active = well fitted curve in the direction sought with a large enough effect; inconclusive = small, poorly fitted or top-dose-only effect, or another doubt; inactive = no such curve, though single readings can be large; an effect the other way counts as inactive or inconclusive.

O=C(NC(C(=O)N/N=C/c1ccncc1)c1n[nH]c(=O)c2ccccc12)c1ccccc1 (stereo unspecified)	none
CC1CCN(S(=O)(=O)c2ccc(C(=O)Nc3nnc(-c4ccncc4)o3)cc2)CC1	Pf growth 96h inconclusive, Pf growth 48h inconclusive, HCV inhibitor inconclusive
O=C(O)c1ccc(/C=N/n2cc(-c3ccccc3)[nH]c2=S)cc1	none
N#CC(C(=S)Nc1ccccc1)c1nc2ccccc2[nH]1 (stereo unspecified)	Pf growth 96h 4.65µM, Pf growth 48h inconclusive, Cycloheximide cs 18.7
COc1cc(C2c3c(-c4ccccc4O)n[nH]c3C(=O)N2Cc2ccco2)cc(OC)c1OC (stereo unspecified)	Pf growth 96h 7.38µM, Pf growth 48h 11.7µM
CCOc1ccc(-c2nnc(-c3ccc(OC)cc3)o2)cc1	none
COc1ccc(CN2CCN(Cc3ccco3)CC2)cc1OC	Pf growth 96h inconclusive, AMA1-RON2 inh 18µM (no result: Shiga toxin inh)
O=C(/C=C/c1ccc2c(c1)OCO2)c1ccc[nH]1	Shiga toxin inh active, Cycloheximide cs 78.7
CC(C)C1C(=O)N(Cc2cn(Cc3ccco3)nn2)CCS(=O)(=O)N1Cc1ccc(-c2ccc(F)cc2)cc1 (stereo unspecified)	none (no result: Shiga toxin inh, Pf growth 96h, Pf growth 48h, Cycloheximide cs, HCV inhibitor)
CCc1ccc(NC(=O)NCC2CCN(c3ccc(OC)cc3)C2)cc1 (stereo unspecified)	Pf growth 96h inconclusive, Pf growth 48h inconclusive
CCOc1ccc(CN2CCC(C(=O)Nc3cccc(-c4ccn[nH]4)c3)CC2)cc1Cl	Shiga toxin inh 43, Pf growth 96h inconclusive, Pf growth 48h inconclusive, Cycloheximide cs 24, HCV inhibitor inconclusive
O=C(Nc1nc(-c2ccccn2)cs1)C1CCCC1	Shiga toxin inh 100, Pf growth 96h inconclusive, Pf growth 48h inconclusive, Cycloheximide cs 57
CC(NC(=O)CCCc1ccccc1)c1ccncc1 (stereo unspecified)	none (no result: Shiga toxin inh)
O=C1C(=O)N(CCN2CCOCC2)C(c2ccc(Cl)cc2)/C1=C(/O)c1ccc(S(=O)(=O)N2CCOCC2)cc1 (stereo unspecified)	Pf growth 96h 2.6µM
C#CCn1c(O)c(N=NC(=O)CNC(=O)c2cccnc2)c2ccccc21	none
COc1ccc(N2CCC(CNC(=S)Nc3ccc(C)cc3C)C2)cc1 (stereo unspecified)	Pf growth 96h inconclusive, Pf growth 48h 8.3µM, AMA1-RON2 inh inconclusive, HCV inhibitor inconclusive
c1ccc(-c2ccccc2OCCCN2CCOCC2)cc1	Cycloheximide cs 27.7
O=C(Nc1cccc(Cl)c1)Nc1nccs1	Shiga toxin inh 98, Pf growth 96h inconclusive, Cycloheximide cs 69
Cc1nn(CC(=O)Nc2c(F)c(F)cc(F)c2F)c(=O)c2cccn12	none
O=C(Cn1cnc2c(nnn2Cc2ccc(F)cc2)c1=O)NCc1ccccc1	Pf growth 48h 9.3µM
Oc1ccc(N2CCN(CC(O)c3ccccc3)CC2)cc1 (stereo unspecified)	Pf growth 96h inconclusive, Pf growth 48h inconclusive
O=C(NCC(c1ccco1)N1CCN(c2ccccc2)CC1)OCc1ccccc1 (stereo unspecified)	Pf growth 96h 4.15µM, Pf growth 48h inconclusive
COc1nccnc1NS(=O)(=O)c1ccc(N/C=C2\CCCCC2=O)cc1	Pf growth 96h inconclusive
Fc1ccc2nc(Nc3nc4cc5c(cc4s3)OCO5)sc2c1	Shiga toxin inh 80, Cycloheximide cs 59
Cc1c(N/C=C/C(=O)c2cccs2)c(=O)n(-c2ccccc2)n1C	Pf growth 48h inconclusive
COc1ccc(N(C)S(=O)(=O)c2cccc(C(=O)NC3CCCCCC3)c2)cc1	Pf growth 96h inconclusive, Pf growth 48h inconclusive, HCV inhibitor inconclusive
CCCn1c(CN2CCN(C(=O)c3ccco3)CC2)nc2cc(S(=O)(=O)N(C)C)ccc21	Pf growth 96h 9.3µM, Pf growth 48h 10µM (no result: Shiga toxin inh, Cycloheximide cs)
Cc1ccc([C@H]2C[C@@H](n3cc(C4CC4)nn3)[C@H](O)CN2C(=O)C2CCCCC2)cc1	none (no result: Shiga toxin inh, Pf growth 96h, Pf growth 48h, Cycloheximide cs, HCV inhibitor)
O=C1Nc2ccccc2C1(O)c1ccccc1 (stereo unspecified)	Pf growth 96h 0.1µM
CC(=O)Nc1cccc(NC(=O)COc2ccccc2C)c1	Shiga toxin inh 33, Pf growth 96h inconclusive, Cycloheximide cs 20
O=C1CCCc2oc3c(c21)CCCC3	none
O=C(N/N=C/c1ccc(F)c(F)c1)c1cccc(S(=O)(=O)N2CCCCC2)c1	Pf growth 96h inconclusive, Pf growth 48h inconclusive (no result: Shiga toxin inh, Cycloheximide cs)
Cc1nc(SCC(=O)Nc2ccccc2Cl)c2c(C)c(C)sc2n1	Pf growth 96h inconclusive, Pf growth 48h 5.22µM (no result: Shiga toxin inh, Cycloheximide cs)
CCn1c2ccc(Cl)cc2c2nc3ccccc3nc21	HCV inhibitor inconclusive
O=[N+]([O-])c1ccc(F)cc1OCc1nc(-c2cccs2)no1	Shiga toxin inh 95.1, Cycloheximide cs 41.3
O=C1/C(=C/c2cccnc2)N=C2CCCCCN12	none
CCCn1c(Nc2cccc(OC)c2)nc2ccccc21	none
Cc1cccc(N2CCN(C(=O)C3CCC(CNS(=O)(=O)c4cccs4)CC3)CC2)c1C (stereo unspecified)	Pf growth 48h 5.2µM, HCV inhibitor 7.9µM
CCCCN(CCCC)CC(O)COc1ccccc1Br (stereo unspecified)	Pf growth 48h 4.15µM, HCV inhibitor inconclusive
COc1ccc(S(=O)(=O)N2CCN(CC(=O)Nc3sccc3C(N)=O)CC2)cc1OC	Pf growth 96h inconclusive, Pf growth 48h inconclusive, HCV inhibitor inconclusive (no result: Shiga toxin inh, Cycloheximide cs)
Cc1ccc(C2=NN=C(NC(=O)C(F)(F)F)SC2)cc1	Shiga toxin inh 110.8, Pf growth 96h inconclusive, Cycloheximide cs 26.5, HCV inhibitor inconclusive
Cc1c2cnn(CC(=O)N3CCC4(CC3)OCCO4)c(=O)c2c(C)n1Cc1ccccc1Cl	Cycloheximide cs 14
CCn1c2ccc(OC)cc2c2nc3ccccc3nc21	Pf growth 48h inconclusive, HCV inhibitor 7.9µM
COc1cccc(C(NC(C)=O)c2nc(-c3ccccc3)cs2)c1 (stereo unspecified)	none (no result: Shiga toxin inh, Pf growth 96h, Pf growth 48h, Cycloheximide cs, HCV inhibitor)
O=C(Nc1ccc(Cl)cn1)c1cccc(S(=O)(=O)N2CCCC2)c1	Shiga toxin inh 41, Cycloheximide cs 14
COc1ccc(C(=O)OCC2CC(c3ccccc3)=NO2)cc1OC (stereo unspecified)	HCV inhibitor inconclusive
O=C(Nc1nccs1)c1ccc(NC(=O)c2ccco2)cc1	Shiga toxin inh 86, Pf growth 96h inconclusive, Cycloheximide cs 47
